This is a sample that favours compounds with a hit; in the whole collection about 3.3% have one here.
CASP6 VEID inh: human caspase-6 inhibitors, primary screen, biochemical, VEID-R110 fluorescence, single point, set 2; P55212; purified caspase-6, Z-VEID-R110 cleavage fluorescence; inhibition, % at 12.5 µM; hit rate 0.53% among 350,000;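 active means mean inhibition across replicates at least about 35%, with every replicate also reaching that limit, limit read from the data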
SIRT5 block: SIRT5 desuccinylase inhibitors, primary screen, biochemical, fluorescence imaging, single point, set 5 | hit rate 1.1% among 330,000 | Purified SirT5, succinyl-peptide AMC, trypsin-coupled fluorescence | AID 652115, 2013 | NAD-dependent protein deacylase sirtuin-5, mitochondrial (Homo sapiens), Q9NXA8 | inhibition, % at 15 µM; in the data active means inhibition above about 15%
ERAP1 HTS inh: human ERAP1 aminopeptidase inhibitors, primary screen, biochemical, single point, plate reader; Endoplasmic reticulum aminopeptidase 1 (Homo sapiens), Q9NZ08; recombinant ERAP1, Leu-AMC fluorescence, 60 min; inhibition, % at 10.7 µM; hit rate 0.15% among 340,000; AID 652197, 2013;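 active means mean replicate inhibition of at least 30%, or all replicates individually reaching that 30% level; inactive means mean below 30% and not every replicate reaching it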
FGF22 binding: binders of human FGF22 protein, primary screen, FGF22 synaptogenesis inhibitor project, biophysical, thermal shift, single point | Fibroblast growth factor 22 (Homo sapiens), Q9HCT0 | recombinant FGF22 thermal shift, SYPRO orange fluorescence; percent of sucrose octasulfate shift, DMSO zero | activity (Tm shift, normalised), % at 9.99 µM | hit rate 1.5% among 340,000 | AID 651658, 2012;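 active means mean Tm shift, scaled 0 neutral to 100 positive control, at about 1.3% or above, every replicate too, limit read from the data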
Target sequence (Q9HCT0 whole entry, looked up): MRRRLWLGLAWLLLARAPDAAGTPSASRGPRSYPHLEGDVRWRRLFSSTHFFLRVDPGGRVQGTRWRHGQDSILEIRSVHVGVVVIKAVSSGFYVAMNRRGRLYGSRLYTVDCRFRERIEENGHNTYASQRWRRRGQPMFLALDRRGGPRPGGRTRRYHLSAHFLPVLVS
INS-1E GSIS act: GLuc luminescence reporter in INS-1E cells, primary screen for activators of glucose-dependent secretion of insulin. AID 743287, 2014. hit rate 0.61% among 370,000. activation, % at 16.6 µM. INS-1E GLuc reporter insulin secretion, 2-3 h;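 active means lowest replicate activation of at least 40%, so every replicate reaches that level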
Hits are given with their value; - = inactive; . = no result shown.

SMILES	CASP6 VEID inh	SIRT5 block	ERAP1 HTS inh	FGF22 binding	INS-1E GSIS act
Cc1ccc(S(=O)(=O)N(C)C[C@H]2Oc3c(cccc3N(C)C)C(=O)N([C@@H](C)CO)C[C@H]2C)cc1	-	-	-	-	-
COCCN1Cc2cccc(C(=O)NCc3ccccc3OC)c2C1=O	.	.	.	.	55
O=C1NC(=O)/C(=C/c2ccco2)N1	-	.	-	-	-
C[C@H](CO)N1C[C@H](C)[C@@H](CN(C)Cc2cccnc2)Oc2ncc(C#CCc3ccccc3)cc2C1=O	-	-	-	-	-
COc1ccc(S(=O)(=O)Nc2ccc3c(c2)C(=O)N([C@H](C)CO)C[C@@H](C)[C@@H](CN(C)Cc2ccc(Cl)c(Cl)c2)O3)cc1	-	19	-	-	-
O=C(C[C@@H]1C[C@H]2c3cc(NC(=O)Nc4ccccc4F)ccc3O[C@H]2[C@H](CO)O1)NC1CCCC1	99	-	-	-	-
Cc1ccc(CN(C)C[C@@H]2OCc3cn(nn3)CCCC(=O)N([C@H](C)CO)C[C@@H]2C)cc1	-	-	-	-	-
CC1(C(=O)Nc2ccc3c(c2)OCO3)Cc2c(-c3ccc4c(c3)OCO4)ccnc2O1 (centres undefined)	-	-	-	-	-
Cc1ccc(N=Nc2c(N)nn(-c3ccccc3)c2N)cc1	-	-	-	-	-
N#CCC(=O)N/N=C/c1ccccc1Cl	-	-	-	44	.
COc1ccc(NC(=O)N(C)C[C@H]2Oc3c(NC(=O)C4CCOCC4)cccc3C(=O)N([C@@H](C)CO)C[C@H]2C)cc1	-	-	-	-	-
N#Cc1c(NC(=O)C2CC(Cl)=CCC2C(=O)O)sc2c1CCCC2 (centres undefined)	-	-	-	-	-
CC(=O)Nc1ccc(S(=O)(=O)Nc2ccc3c(c2)n(C)c(=O)n3C)c(C)c1	-	-	-	-	97.8
COc1ccc(N2CCN(C(=O)NCc3ccc(C)cc3)CC2)cc1	-	-	-	-	-
Cc1ccc(N=C2C(=O)Nc3ccccc32)cc1C	-	-	-	-	.
Cc1nc2ncccn2c1-c1csc(Nc2ccccc2)n1	-	-	-	-	.
Cn1c(SCc2ccc(Cl)cc2Cl)nc(C(F)(F)F)cc1=O	.	.	.	.	65
COCC(=O)NC[C@@H]1N[C@@H](CO)[C@H]1c1ccc(C2=CCCCC2)cc1	-	-	-	-	-
O=C(O)c1ccc(NC2=C(n3nnc4ccccc43)C(=O)c3ccccc3C2=O)cc1	83	-	-	-	-
COc1cccc(-n2c(C)cc(/C=C3/C(=N)N4C(=NC3=O)SN=C4S(C)(=O)=O)c2C)c1	43.0	-	-	1.4	-
CN1C(=O)c2cc(NC(=O)C3CCCCC3)ccc2OC[C@@H]2O[C@@H](CC(=O)NCc3ccccc3F)CC[C@H]21	-	-	-	-	-
CC(=O)N1N=C(c2cccc(NS(C)(=O)=O)c2)CC1c1cccs1 (centres undefined)	-	23.1	-	-	-
COc1ccccc1C#Cc1ccc([C@H]2[C@@H](CO)N3CCCCN(C(=O)C4CCC4)C[C@@H]23)cc1	-	-	-	-	-
COC(=O)c1c(CC[C@@H](CO)NC(=O)N2CCC[C@H]2Cn2cc(C3(O)CCCCC3)nn2)oc(C(C)=O)c1C(=O)OC	-	-	-	-	.
COc1ccc(NC(=O)C2C3C=CC4(O3)C2C(=O)N(CCN2CCCCC2C)C4C(=O)NC2CCCC(C)C2C)cc1 (centres undefined)	-	-	-	-	92.3
C=CCN=C1NC(c2ccc(Cl)cc2)C(C(=O)OC)=C(C)N1Cc1cccc(C(F)(F)F)c1 (centres undefined)	-	-	-	-	-
CCCCNCCCOc1ccc(C)cc1Br	-	-	-	44	-
O=C(Nc1ccc(F)cc1)c1cccnc1Oc1ccccc1	-	-	-	-	89
